Compound in the experiment: Cc1cnc(Nc2ccc(OCCN3CCCC3)cc2)nc1Nc1cccc(S(=O)(=O)NC(C)(C)C)c1 [Fedratinib]
Kind of experiment: percent of DMSO control binding (KINOMEscan); higher = weaker binding / less inhibition; extreme values may be limits of the assay. Particulars: concentration: 100 nM.
Sequence of UniProt Q96RR4 (Q96RR4 whole entry, looked up): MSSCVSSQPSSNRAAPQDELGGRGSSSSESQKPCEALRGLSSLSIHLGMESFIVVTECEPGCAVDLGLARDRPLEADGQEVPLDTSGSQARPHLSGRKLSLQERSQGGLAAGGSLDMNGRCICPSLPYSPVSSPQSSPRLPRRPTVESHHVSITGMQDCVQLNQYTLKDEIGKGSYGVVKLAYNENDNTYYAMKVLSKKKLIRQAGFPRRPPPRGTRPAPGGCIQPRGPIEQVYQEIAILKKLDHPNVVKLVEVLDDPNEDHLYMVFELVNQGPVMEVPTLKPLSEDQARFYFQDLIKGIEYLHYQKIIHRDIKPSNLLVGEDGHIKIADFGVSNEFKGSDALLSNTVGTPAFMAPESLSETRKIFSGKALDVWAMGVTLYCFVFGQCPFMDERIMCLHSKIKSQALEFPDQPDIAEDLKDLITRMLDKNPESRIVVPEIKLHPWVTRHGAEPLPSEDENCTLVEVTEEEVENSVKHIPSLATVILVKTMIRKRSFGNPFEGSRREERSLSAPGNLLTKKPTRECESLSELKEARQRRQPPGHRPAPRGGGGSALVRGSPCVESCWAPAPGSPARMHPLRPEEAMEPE
Sequence of UniProt P08631 (P08631 whole entry, looked up): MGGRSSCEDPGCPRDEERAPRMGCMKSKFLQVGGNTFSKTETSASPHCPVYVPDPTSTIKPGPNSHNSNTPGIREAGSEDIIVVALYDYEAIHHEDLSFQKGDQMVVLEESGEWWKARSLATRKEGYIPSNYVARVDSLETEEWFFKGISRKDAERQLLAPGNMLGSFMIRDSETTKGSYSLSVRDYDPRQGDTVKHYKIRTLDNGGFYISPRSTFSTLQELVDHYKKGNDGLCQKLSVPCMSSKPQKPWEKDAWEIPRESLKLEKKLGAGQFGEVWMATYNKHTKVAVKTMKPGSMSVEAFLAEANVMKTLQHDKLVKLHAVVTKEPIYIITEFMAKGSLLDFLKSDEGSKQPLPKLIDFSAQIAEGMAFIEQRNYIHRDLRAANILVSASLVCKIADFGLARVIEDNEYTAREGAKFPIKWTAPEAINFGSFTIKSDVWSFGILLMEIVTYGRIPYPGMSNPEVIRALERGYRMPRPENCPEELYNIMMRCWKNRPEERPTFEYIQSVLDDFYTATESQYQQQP
Sequence of UniProt Q14164 (Q14164 whole entry): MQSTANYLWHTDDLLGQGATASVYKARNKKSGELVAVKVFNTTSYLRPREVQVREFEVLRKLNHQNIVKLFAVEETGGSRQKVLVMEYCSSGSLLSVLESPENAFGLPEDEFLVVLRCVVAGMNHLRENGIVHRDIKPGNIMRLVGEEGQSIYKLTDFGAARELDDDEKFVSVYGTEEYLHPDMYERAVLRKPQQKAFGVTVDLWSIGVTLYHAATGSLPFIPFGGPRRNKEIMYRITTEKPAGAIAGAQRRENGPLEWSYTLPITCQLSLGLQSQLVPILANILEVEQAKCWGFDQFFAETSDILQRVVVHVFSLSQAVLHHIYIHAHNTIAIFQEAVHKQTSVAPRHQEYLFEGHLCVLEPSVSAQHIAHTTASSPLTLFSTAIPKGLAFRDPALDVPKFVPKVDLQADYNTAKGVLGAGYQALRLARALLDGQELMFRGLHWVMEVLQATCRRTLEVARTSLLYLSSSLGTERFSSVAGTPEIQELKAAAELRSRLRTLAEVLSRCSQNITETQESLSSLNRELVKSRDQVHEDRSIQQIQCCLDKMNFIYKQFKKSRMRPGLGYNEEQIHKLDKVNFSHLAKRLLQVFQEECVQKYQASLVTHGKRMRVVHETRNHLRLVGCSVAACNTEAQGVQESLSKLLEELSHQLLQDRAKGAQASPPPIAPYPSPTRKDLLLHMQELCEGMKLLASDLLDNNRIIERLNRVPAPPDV
Sequence of UniProt P08581 (P08581 whole entry Y1235D, looked up): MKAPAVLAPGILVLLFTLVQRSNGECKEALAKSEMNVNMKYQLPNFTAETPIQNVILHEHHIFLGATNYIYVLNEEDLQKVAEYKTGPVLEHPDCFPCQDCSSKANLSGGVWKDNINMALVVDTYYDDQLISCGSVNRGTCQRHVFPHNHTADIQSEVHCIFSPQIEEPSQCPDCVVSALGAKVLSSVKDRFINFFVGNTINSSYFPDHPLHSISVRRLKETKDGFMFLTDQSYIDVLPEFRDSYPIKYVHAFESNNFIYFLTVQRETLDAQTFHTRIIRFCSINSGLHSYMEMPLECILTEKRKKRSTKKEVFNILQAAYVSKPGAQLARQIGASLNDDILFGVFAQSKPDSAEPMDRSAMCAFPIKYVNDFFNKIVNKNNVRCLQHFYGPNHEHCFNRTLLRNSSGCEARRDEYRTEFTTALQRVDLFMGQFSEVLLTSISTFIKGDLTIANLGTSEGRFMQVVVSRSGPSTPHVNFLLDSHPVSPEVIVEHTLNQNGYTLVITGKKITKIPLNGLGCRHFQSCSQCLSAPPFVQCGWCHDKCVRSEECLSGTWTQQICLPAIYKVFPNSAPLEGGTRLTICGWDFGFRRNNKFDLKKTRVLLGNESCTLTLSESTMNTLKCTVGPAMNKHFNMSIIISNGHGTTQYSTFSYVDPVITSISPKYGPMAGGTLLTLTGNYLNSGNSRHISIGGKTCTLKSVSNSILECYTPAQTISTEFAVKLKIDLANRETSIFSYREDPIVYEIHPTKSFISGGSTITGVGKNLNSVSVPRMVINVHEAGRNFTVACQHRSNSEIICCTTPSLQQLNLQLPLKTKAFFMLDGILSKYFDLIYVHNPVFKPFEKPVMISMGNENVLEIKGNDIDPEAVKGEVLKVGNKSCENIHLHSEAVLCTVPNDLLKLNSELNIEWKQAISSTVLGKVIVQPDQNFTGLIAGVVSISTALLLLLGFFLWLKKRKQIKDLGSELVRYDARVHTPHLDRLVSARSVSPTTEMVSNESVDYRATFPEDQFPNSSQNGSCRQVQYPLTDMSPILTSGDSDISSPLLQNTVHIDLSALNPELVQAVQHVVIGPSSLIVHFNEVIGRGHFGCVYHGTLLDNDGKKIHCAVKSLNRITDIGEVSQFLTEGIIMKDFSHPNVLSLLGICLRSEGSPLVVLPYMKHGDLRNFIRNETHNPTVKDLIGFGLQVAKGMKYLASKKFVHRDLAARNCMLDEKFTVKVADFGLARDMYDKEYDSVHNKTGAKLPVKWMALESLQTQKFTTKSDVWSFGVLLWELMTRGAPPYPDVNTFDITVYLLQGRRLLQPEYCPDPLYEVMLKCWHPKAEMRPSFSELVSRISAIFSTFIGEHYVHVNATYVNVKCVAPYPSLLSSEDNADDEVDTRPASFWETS
Sequence of UniProt Q02750 (Q02750 whole entry): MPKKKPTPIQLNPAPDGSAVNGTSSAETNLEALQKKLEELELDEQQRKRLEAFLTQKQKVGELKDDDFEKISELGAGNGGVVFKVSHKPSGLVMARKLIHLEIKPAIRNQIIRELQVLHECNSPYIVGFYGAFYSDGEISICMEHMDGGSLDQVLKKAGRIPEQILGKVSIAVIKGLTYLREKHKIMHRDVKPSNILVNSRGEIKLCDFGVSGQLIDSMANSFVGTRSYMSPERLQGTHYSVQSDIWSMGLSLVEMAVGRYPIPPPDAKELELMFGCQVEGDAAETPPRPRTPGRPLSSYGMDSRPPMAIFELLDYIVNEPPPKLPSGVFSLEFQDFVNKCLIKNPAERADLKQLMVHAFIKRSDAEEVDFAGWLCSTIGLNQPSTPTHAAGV
Sequence of UniProt O94806 (O94806 whole entry): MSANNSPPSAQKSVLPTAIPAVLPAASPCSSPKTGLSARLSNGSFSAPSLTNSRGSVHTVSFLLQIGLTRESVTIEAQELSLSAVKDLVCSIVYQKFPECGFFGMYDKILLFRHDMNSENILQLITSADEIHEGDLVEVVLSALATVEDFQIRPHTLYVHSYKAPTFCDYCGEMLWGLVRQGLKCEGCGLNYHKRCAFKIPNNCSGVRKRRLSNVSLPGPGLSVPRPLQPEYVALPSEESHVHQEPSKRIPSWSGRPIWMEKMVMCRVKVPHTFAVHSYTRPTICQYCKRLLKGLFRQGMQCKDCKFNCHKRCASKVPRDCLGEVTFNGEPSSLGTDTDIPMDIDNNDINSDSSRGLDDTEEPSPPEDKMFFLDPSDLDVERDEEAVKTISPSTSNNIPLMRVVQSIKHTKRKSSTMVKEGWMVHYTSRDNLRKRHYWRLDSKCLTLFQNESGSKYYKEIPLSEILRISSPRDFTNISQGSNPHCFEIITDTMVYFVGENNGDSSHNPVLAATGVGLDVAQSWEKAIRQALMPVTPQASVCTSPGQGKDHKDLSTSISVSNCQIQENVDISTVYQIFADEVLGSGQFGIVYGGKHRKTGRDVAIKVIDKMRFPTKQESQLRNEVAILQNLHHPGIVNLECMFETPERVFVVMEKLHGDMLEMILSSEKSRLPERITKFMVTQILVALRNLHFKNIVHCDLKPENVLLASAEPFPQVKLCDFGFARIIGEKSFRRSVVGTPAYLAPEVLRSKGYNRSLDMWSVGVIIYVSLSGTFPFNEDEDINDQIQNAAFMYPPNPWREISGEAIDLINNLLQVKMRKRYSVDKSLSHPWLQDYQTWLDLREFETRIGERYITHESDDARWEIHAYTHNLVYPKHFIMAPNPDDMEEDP
For the target ROS1 (UniProt P08922), the “percent of DMSO control binding” value is 88%. Regarding TAK1 (UniProt O43318), the “percent of DMSO control binding” value came out at 81%. For CAMKK2 (UniProt Q96RR4), the “percent of DMSO control binding” value worked out at 100%.

Consider IKK-epsilon (UniProt Q14164), for which the “percent of DMSO control binding” value is 57%. For “JAK1(JH2domain-pseudokinase) (UniProt P23458)”, the “percent of DMSO control binding” value came out at 80%.

With MEK1 (UniProt Q02750), the “percent of DMSO control binding” value is 62%.

Consider PRKD3 (UniProt O94806), for which the “percent of DMSO control binding” value was 100%. Take HCK (UniProt P08631): the “percent of DMSO control binding” value was determined as 100%.

MET(Y1235D) (UniProt P08581): the “percent of DMSO control binding” value worked out at 100%.
